Results filed as inconclusive are left out. Calls of active or inactive are those of the source. Unless noted, calls follow the shape of the full dose curve.
Tests used:
[1] = target: Gonadotropin-releasing hormone receptor (Homo sapiens) (UniProt P30968); test: Human gonadotropin-releasing hormone receptor (GnRHR) small molecule agonists, calcium flux assay in GnRHR-HEK293 cells (AID 1920063); also: nearly all actives have a fitted effect of over 35% in size
Summary of the method: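 GnRHR-HEK293, 1500 cells/well, 18 h 37 C/5% CO2; Ca dye 1 h 37 C; cpd pinned (DMSO), agonist mode; kinetic FL 480/540, 3 min, 1 s reads; 15 conc, n=3.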

[2] = p53 small molecule agonists, cell-based qHTS assay with human liver microsomes: qHTS cell viability counter screen (AID 1963579); also: nearly all actives have a fitted effect of over 45% in size; also: potency is read from the fitted curve at half-maximal effect
Summary of the method: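 Tox21 library compounds, delivered from DMSO stocks, were tested on p53RE-bla cells together with 0.5 mg/mL human liver microsomes and 0.5 mg/mL NADPH (final) over 16 h at 37 C; CellTiter-Glo luminescence served as the cytotoxicity measure.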

[3] = p53 small molecule agonists, cell-based qHTS assay with rat liver microsomes: qHTS cell viability counter screen (AID 1963580); also: nearly all actives have a fitted effect of over 45% in size
Summary of the method: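 p53RE-bla HCT-116 cells were exposed 16 h at 37 C to compounds with rat liver microsomes (0.5 mg/mL) and NADPH (0.5 mg/mL). Viability was measured in the same wells as ATP content by CellTiter-Glo luminescence.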

[4] = p53 small molecule agonists, cell-based qHTS assay (AID 1963582; active = well fitted activation curve with a large enough effect in the signal ratio in the repeat runs, not every such curve was filed as active; the % refers to the signal ratio)
Summary of the method: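 Reporter line: p53RE-bla. Pre-incubation 5 h, 37 C, 5% CO2; compound (DMSO, pin tool) 16 h, 37 C; B/G FRET substrate 2 h RT; fluorescence intensity read.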

[5] = target: 5-hydroxytryptamine receptor 2A (Homo sapiens) (UniProt P28223); test: 5-hydroxytryptamine receptor 2A (HTR2A) small molecule antagonists, cell-based qHTS assay (AID 1963586); also: nearly all actives have a fitted effect of over 45% in size; also: potency is read from the fitted curve at half-maximal effect
Summary of the method: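 Antagonist-mode intracellular calcium assay: DOI (4 nM) added after 5 min compound pre-incubation at room temperature to dye-loaded HTR2A-CHO cells. Fluorescence followed for 3 min, sampled every second.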

[6] = target: Muscarinic acetylcholine receptor M1 (Homo sapiens) (UniProt P11229); test: Cholinergic receptor muscarinic 1 (CHRM1) small molecule antagonists, cell-based qHTS assay (AID 1963588); also: nearly all actives have a fitted effect of over 40% in size; also: potency is read from the fitted curve at half-maximal effect
Summary of the method: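 CHRM1-CHO calcium-flux assay, antagonist mode. Cells were seeded 18 h, dye-loaded 1 h at 37 C and given compound for 5 min at RT, then acetylcholine was added at 50nM. FDSS fluorescence was read 3 min; 15 concentrations, three runs.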

[7] = target: Muscarinic acetylcholine receptor M1 (Homo sapiens) (UniProt P11229); test: Cholinergic receptor muscarinic 1 (CHRM1) small molecule agonists, cell-based qHTS assay (AID 1963589); also: nearly all actives have a fitted effect of over 35% in size
Summary of the method: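 Human M1 in stable CHO line; 18 h plating, 1 h dye load 37 C; cpd added (agonist mode); Ca2+ fluorescence kinetic read, 1 s intervals; 15 conc, 3 runs.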

[8] = cAMP Responsive Elements (CRE) small molecule agonists, cell-based qHTS assay (AID 1963590)
Summary of the method: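 HEK 293T CRE-bla, 2,000 cells/well, 18 h preincubation 37 C/5% CO2; cpds (DMSO) pinned, 3 h; LiveBLAzer B/G FRET substrate, 2 h RT.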

[9] = cAMP Responsive Elements (CRE) small molecule antagonists, cell-based qHTS assay (AID 1963591; active = well fitted inhibition curve with a large enough effect in the signal ratio in the repeat runs, not every such curve was filed as active; the % refers to the signal ratio)
Summary of the method: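 Beta-lactamase reporter read by FRET substrate (LiveBLAzer B/G) after 2 h at room temperature. CRE-bla HEK293T cells had received compound plus 0.25 uM (final) NKH477 for 3 h at 37 °C.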

[10] = target: Beta-2 adrenergic receptor (Homo sapiens) (UniProt P07550); test: Adrenergic beta2 receptor (ADRB2) small molecule antagonists, cell-based qHTS assay (AID 1963592); also: nearly all actives have a fitted effect of over 50% in size; also: potency is read from the fitted curve at half-maximal effect
Summary of the method: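 Cells (CHO, stable ADRB2 overexpression) incubated 18-20hr at 37C; compounds added from DMSO; agonist mix (1nM isoproterenol, 100uM IBMX, 25uM Ro-20-1724) added; 0.5hr RT; d2-cAMP and anti-cAMP-cryptate added; 1hr RT; 665/615 nm read.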

[11] = target: Beta-2 adrenergic receptor (Homo sapiens) (UniProt P07550); test: Adrenergic beta2 receptor (ADRB2) small molecule agonists, cell-based qHTS assay (AID 1963593);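 also: CHO cells stably overexpressing human ADRB2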
Summary of the method: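 CHO cells stably over-expressing ADRB2 were plated overnight at 37C, then dosed with compounds plus a stimulation mix containing 100uM IBMX and 25uM Ro-20-1724 for 0.5hr at room temperature. cAMP was measured by HTRF competition, 1hr.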

[12] = target: D(2) dopamine receptor (Homo sapiens) (UniProt P14416); test: Dopamine D2 receptor (DRD2) small molecule agonists, cell-based qHTS assay (AID 1963594); also: nearly all actives have a fitted effect of over 35% in size
Summary of the method: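 HEK293 cells stably expressing human DRD2, pre-treated with PDE inhibitor Ro20-1724 (0.1 mM final) and compound 10 min at room temperature, then stimulated with NKH477 (200nM […]) for 30 min. cAMP read by HTRF (665/620 nm).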

[13] = target: D(2) dopamine receptor (Homo sapiens) (UniProt P14416); test: Dopamine D2 receptor (DRD2) small molecule antagonists, cell-based qHTS assay (AID 1963595; active = well fitted inhibition curve with a large enough effect in the signal ratio in the repeat runs, with a control signal flat; the % refers to the signal ratio)
Summary of the method: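 DRD2-HEK293; 0.1 mM Ro20-1724; cpd 10 min RT; NKH477 200 nM + quinpirole 12 nM, 30 min RT; HTRF cAMP (cAMP-d2/anti-cAMP cryptate), 665/620 nm ratio after 1 h.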

[14] = target: 5-hydroxytryptamine receptor 2A (Homo sapiens) (UniProt P28223); test: 5-hydroxytryptamine receptor 2A (HTR2A) small molecule agonists, cell-based qHTS assay (AID 1963587); also: nearly all actives have a fitted effect of over 30% in size
Summary of the method: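 CHO cells stably expressing human HTR2A, plated 18 h, loaded with calcium dye 1 h at 37 C. Agonist mode: compounds added and intracellular calcium fluorescence recorded kinetically for 2 min at 1 sec intervals.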

[15] = G protein-coupled receptor (GPCR) small molecule agonists, calcium flux assay: HEK293 wild type cell line counter screen (AID 1920065)
Summary of the method: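 Kinetic fluorescence at Ex/Em 480/540, recorded every second over 3 min, served as the read-out after compound addition. Each compound was tested at 15 concentrations in triplicate on cells pre-loaded with calcium dye for 1 h.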

[16] = p53 small molecule agonists, cell-based qHTS assay with rat liver microsomes (AID 1963578)
Summary of the method: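 Each plate received p53RE-bla cells, then compound, then rat liver microsomes and NADPH (both 0.5 mg/mL final). Plates were held 16 h at 37 C, and beta-lactamase activity was detected with LiveBLAzer over 2 h.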

[17] = target: KiSS-1 receptor (Homo sapiens) (UniProt Q969F8); test: Human kisspeptin (KISS1R) small molecule agonists, calcium flux assay in KISS1R-HEK293 cells (AID 1920064; active = well fitted activation curve with a large enough effect in the repeat runs)
Summary of the method: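 Stable human KISS1R HEK293 line; 18 h plating, 37 C/5% CO2; calcium dye 1 h 37 C; compound pin transfer; kinetic fluorescence Ex/Em 480/540, 3 min.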

[18] = p53 small molecule agonists, cell-based qHTS assay with human liver microsomes (AID 1963577);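 also: p53 response element beta-lactamase reporter cells with liver microsomes plus NADPH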
Summary of the method: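 Metabolically competent format: test substances, human liver microsomes and NADPH (both 0.5 mg/mL final) incubated with p53RE-bla cells 16 h at 37 C. Beta-lactamase reporter signal then quantified by fluorescence.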

[19] = p53 small molecule agonists, cell-based qHTS assay: qHTS cell viability counter screen (AID 1963581); also: nearly all actives have a fitted effect of over 45% in size
Summary of the method: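 HCT-116 p53RE-bla cells, 4,000/well, plated 5 h before compound pin transfer; 16 h at 37 C; bla substrate 2 h RT; then CellTiter-Glo, 30 min RT, luminescence.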

Measured: Potency

Chain of D(2) dopamine receptor (Homo sapiens) (P14416 whole entry, looked up): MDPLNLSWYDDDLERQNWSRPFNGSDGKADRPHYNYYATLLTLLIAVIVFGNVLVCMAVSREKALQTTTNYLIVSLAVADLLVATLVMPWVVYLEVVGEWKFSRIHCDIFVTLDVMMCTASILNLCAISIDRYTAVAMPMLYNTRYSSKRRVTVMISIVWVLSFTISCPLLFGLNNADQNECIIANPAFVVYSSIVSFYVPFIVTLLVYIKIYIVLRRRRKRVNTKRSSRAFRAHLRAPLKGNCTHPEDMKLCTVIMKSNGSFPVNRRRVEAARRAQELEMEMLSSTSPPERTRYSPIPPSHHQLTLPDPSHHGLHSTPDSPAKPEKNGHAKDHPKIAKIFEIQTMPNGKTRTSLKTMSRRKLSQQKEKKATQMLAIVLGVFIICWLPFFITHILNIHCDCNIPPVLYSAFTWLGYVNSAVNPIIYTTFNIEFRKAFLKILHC
Chain of KiSS-1 receptor (Homo sapiens) (Q969F8 whole entry, looked up): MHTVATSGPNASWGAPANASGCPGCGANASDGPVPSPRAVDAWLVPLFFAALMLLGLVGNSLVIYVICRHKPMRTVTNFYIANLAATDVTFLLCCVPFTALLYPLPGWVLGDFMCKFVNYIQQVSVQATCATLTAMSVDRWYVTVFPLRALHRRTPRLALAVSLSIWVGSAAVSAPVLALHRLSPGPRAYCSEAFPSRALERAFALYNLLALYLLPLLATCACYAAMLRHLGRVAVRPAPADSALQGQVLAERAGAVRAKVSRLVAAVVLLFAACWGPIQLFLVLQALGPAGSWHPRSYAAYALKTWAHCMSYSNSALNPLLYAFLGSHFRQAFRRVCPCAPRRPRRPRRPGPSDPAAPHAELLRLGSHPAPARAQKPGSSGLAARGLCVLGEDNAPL
Chain of Beta-2 adrenergic receptor (Homo sapiens) (P07550 whole entry, looked up): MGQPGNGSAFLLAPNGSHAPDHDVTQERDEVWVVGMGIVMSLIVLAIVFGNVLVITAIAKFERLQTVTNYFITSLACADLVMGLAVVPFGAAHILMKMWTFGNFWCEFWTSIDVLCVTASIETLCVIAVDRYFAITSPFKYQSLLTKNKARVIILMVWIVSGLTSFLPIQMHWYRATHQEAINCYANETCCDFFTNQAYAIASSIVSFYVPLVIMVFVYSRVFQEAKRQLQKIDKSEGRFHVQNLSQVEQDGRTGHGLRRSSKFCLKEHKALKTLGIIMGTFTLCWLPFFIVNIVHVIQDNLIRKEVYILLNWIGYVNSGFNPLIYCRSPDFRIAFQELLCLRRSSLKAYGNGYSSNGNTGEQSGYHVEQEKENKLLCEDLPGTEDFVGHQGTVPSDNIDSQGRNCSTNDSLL
Chain of Muscarinic acetylcholine receptor M1 (Homo sapiens) (P11229 whole entry, looked up): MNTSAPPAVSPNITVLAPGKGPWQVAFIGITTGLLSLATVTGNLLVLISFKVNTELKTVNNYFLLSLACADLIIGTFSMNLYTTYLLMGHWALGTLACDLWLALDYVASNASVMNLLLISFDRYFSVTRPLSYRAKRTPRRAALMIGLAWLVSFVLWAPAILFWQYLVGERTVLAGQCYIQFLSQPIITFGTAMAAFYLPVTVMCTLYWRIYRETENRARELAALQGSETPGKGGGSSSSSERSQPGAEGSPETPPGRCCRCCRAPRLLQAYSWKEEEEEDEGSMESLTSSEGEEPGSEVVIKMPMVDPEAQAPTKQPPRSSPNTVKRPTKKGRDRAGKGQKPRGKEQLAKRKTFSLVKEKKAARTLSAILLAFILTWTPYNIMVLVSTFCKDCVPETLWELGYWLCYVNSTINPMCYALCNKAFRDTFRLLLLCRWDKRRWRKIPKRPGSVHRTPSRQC
Chain of 5-hydroxytryptamine receptor 2A (Homo sapiens) (P28223 whole entry, looked up): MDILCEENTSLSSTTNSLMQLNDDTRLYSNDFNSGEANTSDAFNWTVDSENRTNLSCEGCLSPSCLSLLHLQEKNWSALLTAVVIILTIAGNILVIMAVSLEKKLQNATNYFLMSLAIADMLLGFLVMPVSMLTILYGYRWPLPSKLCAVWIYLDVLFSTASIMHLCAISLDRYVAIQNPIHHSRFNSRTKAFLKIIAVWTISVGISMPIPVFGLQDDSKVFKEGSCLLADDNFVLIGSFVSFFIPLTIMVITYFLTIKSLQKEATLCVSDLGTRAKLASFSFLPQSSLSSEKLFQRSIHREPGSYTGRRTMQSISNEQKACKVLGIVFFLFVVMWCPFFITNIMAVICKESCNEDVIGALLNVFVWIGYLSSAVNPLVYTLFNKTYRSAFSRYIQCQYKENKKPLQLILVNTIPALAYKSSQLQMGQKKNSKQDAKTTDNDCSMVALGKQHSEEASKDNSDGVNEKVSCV
Chain of Gonadotropin-releasing hormone receptor (Homo sapiens) (P30968 whole entry, looked up): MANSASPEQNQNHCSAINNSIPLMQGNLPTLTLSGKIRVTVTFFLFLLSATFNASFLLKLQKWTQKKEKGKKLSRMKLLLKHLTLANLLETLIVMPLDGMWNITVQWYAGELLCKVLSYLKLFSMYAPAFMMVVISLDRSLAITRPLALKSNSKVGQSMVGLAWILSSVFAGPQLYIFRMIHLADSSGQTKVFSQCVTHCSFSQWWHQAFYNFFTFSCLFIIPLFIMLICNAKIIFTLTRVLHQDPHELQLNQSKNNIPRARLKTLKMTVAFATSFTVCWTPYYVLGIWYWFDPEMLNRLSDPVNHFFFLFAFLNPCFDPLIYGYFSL

Cc1ccc(O)c([C@H](CCN(C(C)C)C(C)C)c2ccccc2)c1
inactive: [1] | [2] | [3] | [4] | [5] | [7] | [8] | [9] | [10] | [11] | [12] | [13]
active: [6] 0.0326 µM

Nc1ccc(N)c([N+](=O)[O-])c1
inactive: [5] | [6]

CCCCCCCC1CCC(=O)O1 (stereo not drawn)
inactive: [5] | [14] | [6] | [7] | [10] | [13]

O[C@@H](c1cc(C(F)(F)F)nc2c(C(F)(F)F)cccc12)[C@H]1CCCCN1
inactive: [15] | [16] | [2] | [3] | [12] | [13]
active: [5] 3.65 µM

Cc1cccc(Nc2ccccc2)c1
inactive: [17] | [15] | [18] | [16] | [2] | [3] | [19] | [4] | [5] | [14] | [6] | [7] | [10] | [11] | [12] | [13]

COc1ccc2ccccc2c1
inactive: [14] | [6] | [7] | [10] | [11] | [12] | [13]
active: [5] 33.4 µM

CC(C)(C)c1csc(-c2cc3cc(OCc4ccccc4CC(=O)O)ccc3o2)n1
active: [2] 45.8 µM
inactive: [15] | [18] | [5] | [12] | [13]

OC[C@H]1O[C@@H](n2cnc3c(=S)nc[nH]c32)[C@H](O)[C@@H]1O
inactive: [17] | [15] | [2] | [3] | [5] | [14] | [6] | [7] | [8] | [9] | [10] | [11] | [12] | [13]

CNCC[C@H](Oc1cccc2ccccc12)c1cccs1
inactive: [15] | [18] | [16] | [3] | [19] | [7] | [8] | [13]

CCOC(=O)[C@H](CCc1ccccc1)N[C@H]1CCc2ccccc2N(CC(=O)O)C1=O
active: [10] 23.7 µM
inactive: [17] | [15] | [3] | [19] | [13]

CC(=O)O[C@@]12CO[C@@H]1C[C@H](O)[C@@]1(C)C(=O)[C@H](O)C3=C(C)[C@@H](OC(=O)[C@H](O)[C@@H](NC(=O)OC(C)(C)C)c4ccccc4)C[C@@](O)([C@@H](OC(=O)c4ccccc4)[C@H]21)C3(C)C
inactive: [1] | [15] | [12] | [13]

CS(=O)(=O)c1ccc([C@@H](CC2CCCC2)C(=O)Nc2cnccn2)cc1Cl
inactive: [5] | [14] | [6] | [7] | [10] | [11] | [12] | [13]

— PubChem BioAssay (Tox21)
